# Test results as given in ChEMBL document CHEMBL3988442, “University of Dundee, Small-Polar-MMV Screening Library” (2021).
# The whole screen tested about 69,000 compounds, of which about 1,000 (1.4%) showed an effect of 50% or more. What follows is part of a selection rich in strong results, with near analogues and random picks from the rest.
# Tested on: Leishmania donovani
# Assay: Leishmania intramacrophage assay
# Type: functional, organism-based
# Parameters: scale not given: in the data most compounds retested in dose-response had high values
smiles,measurement,setting,value
CCN(CCCNC(=O)Nc1ccccc1C(C)C)S(C)(=O)=O,Percent Effect,"30.3 µM, […]",27.9%
O=C(NCCCN1CCOCC1)c1ccc(-n2ccc3ccccc32)s1,Percent Effect,"30.3 µM, […]",90.86%
CCN(CC)CCNC(=O)c1cnc(C(C)(C)C)s1,Percent Effect,"30 µM, 30.03 µM",10.1%
CCN(CC)CCNC(=O)c1ccc(-n2ccc3ccccc32)s1,Percent Effect,"30.3 µM, […]",95.71%
Cn1ccc2c(C(=O)NCCCN3CCCC3)cccc21,Percent Effect,"30.3 µM, […]",16.97%
O=C(NCCN1CCOCC1)c1ccc(-n2ccc3ccccc32)s1,Percent Effect,"30 µM, 30.03 µM",37.35%
O=C(NCCCN1CCCCC1)c1ccc(-n2ccc3ccccc32)s1,Percent Effect,"30 µM, 30.03 µM",94.7%
O=C(NCCCN1CCCC1=O)c1ccc(-n2ccc3ccccc32)s1,Percent Effect,"30.3 µM, […]",32.92%
CCC1CN(CC(=O)NCCN(CC)CC)c2ccccc2S1 (centres undefined),Percent Effect,"30.3 µM, […]",24.72%
CCOCCCC(=O)Nc1[nH]nc(-c2ccncc2)c1C,Percent Effect,"30.3 µM, […]",25.28%
CC(C)(O)C1CCN(C(=O)Nc2nc(-c3ccccc3)ns2)CC1,Percent Effect,"30 µM, 30.03 µM",46.85%
CC(C)(CO)CCCNC(=O)N1CCc2c(F)ccc(F)c2C1,Percent Effect,"30.3 µM, […]",-32.7%
COc1cc(N2CC[C@H](O)[C@@H]2Cc2cnn(C)c2)ncn1,Percent Effect,"30 µM, 30.03 µM",12.89%
COc1ccccc1C(=O)N1C[C@@H]2CCCCN(CC(N)=O)[C@@H]2C1,Percent Effect,"30.3 µM, […]",-33.88%
O=C(Nc1ccccn1)N(CCO)Cc1ccccc1Br,Percent Effect,30 µM,5.548%
CN1CCN(Cc2ccc(-c3ccc(C(N)=O)cc3)nc2)CC1,Percent Effect,"30.3 µM, […]",77.28%
CN1CCN(Cc2ccc(-c3ccc(-c4ccn[nH]4)cc3)nc2)CC1,Percent Effect,"30.3 µM, […]",8.288%
CN1CCN(Cc2ccc(-c3ccc4[nH]ccc4c3)nc2)CC1,Percent Effect,"30.3 µM, […]",-38.55%
CS(=O)(=O)N1CC[C@H]2OCC[C@@]2(C(=O)NCc2ccccn2)C1.O=C(O)C(F)(F)F,Percent Effect,"30.3 µM, […]",38.61%
CC(C)N1CC2(CCC1=O)CCN(c1ccnc3ccccc13)CC2,Percent Effect,"30.3 µM, […]",16.36%
CC(C)N1CC2(CCCN(c3ccccn3)C2)CCC1=O (centres undefined),Percent Effect,"30.3 µM, […]",24.82%
CC(C)N1CC2(CCCN(c3ccnc4ccccc34)C2)CCC1=O (centres undefined),Percent Effect,"30.3 µM, […]",61.79%
CN1CCN(C(=O)c2cccc(S(=O)(=O)NCC3(C)COC3)c2)CC1,Percent Effect,"30.3 µM, […]",33.44%
COC(=O)COc1cc(NCc2c(C)noc2C)c(Cl)cc1C,Percent Effect,"30.3 µM, […]",56.06%
COc1cc(Cl)c(NCc2c(C)noc2C)cc1OC,Percent Effect,"30.3 µM, […]",14.57%
COc1cc(NCc2c(C)noc2C)c(OC)cc1Cl,Percent Effect,"30.3 µM, […]",13.7%
CN1C(=O)COc2ccc(NC(=O)CCc3nc4cccnc4[nH]3)cc21,Percent Effect,"30.3 µM, […]",53.55%
CN1C(=O)COc2cc(NC(=O)CCc3nc4cccnc4[nH]3)ccc21,Percent Effect,"30.3 µM, […]",33.08%
O=C(CCc1nc2cccnc2[nH]1)Nc1ccc2c(c1)NC(=O)CO2,Percent Effect,"30.3 µM, […]",20.44%
O=C(N[C@@H]1CCN(C(=O)c2cc[nH]c2)C[C@H]1O)c1ccccn1,Percent Effect,"30.3 µM, […]",4.682%
CN1CCC(CNC(=O)c2cccc(CN3CCCCCC3)c2)C1 (centres undefined),Percent Effect,"30.3 µM, […]",-20.09%
CCC[C@H]1CN(S(C)(=O)=O)C[C@@H]1NC(=O)CCOCC,Percent Effect,"30.3 µM, […]",-29.93%
Cc1ccc(NC(=O)c2n[nH]c(-n3cnnc3)n2)cc1,Percent Effect,"30.3 µM, […]",53.89%
O=C(Nc1ccccc1)c1n[nH]c(-n2cnnc2)n1,Percent Effect,"30.3 µM, […]",15.16%
CCc1ccc(NC(=O)c2n[nH]c(-n3cnnc3)n2)cc1,Percent Effect,"30.3 µM, […]",-23.27%
O=C(NCC(O)(c1ccco1)C1CC1)c1ccccc1F (centres undefined),Percent Effect,"30.3 µM, […]",-8.312%
CCCS(=O)(=O)CCN1CCOC(c2ccsc2)C1 (centres undefined),Percent Effect,"30.3 µM, […]",22.47%
CNS(=O)(=O)CC(=O)N1CCC(c2ccc(F)c(F)c2)CC1,Percent Effect,"30.3 µM, […]",9.155%
CC(C)c1nnc2n1CCN(C(=O)c1ccc3c(c1)NC(=O)CO3)C2,Percent Effect,"30.3 µM, […]",10.03%
Fc1cccc(N2C[C@H]3CCN(c4cccnc4)C[C@H]3C2)c1.O=C(O)C(F)(F)F,Percent Effect,"30 µM, 30.03 µM",57.72%
O=C(C1CCC1)N1C[C@@H]2CCN(c3cccnc3)C[C@@H]2C1.O=C(O)C(F)(F)F,Percent Effect,"30.3 µM, […]",7.145%
O=C(O)C(F)(F)F.O=C(c1ccc(F)cc1)N1C[C@@H]2CCN(c3cccnc3)C[C@@H]2C1,Percent Effect,"30.3 µM, […]",-2.032%
CCn1cnnc1C1CCN(C(=O)c2cccc3c2ccn3C)CC1,Percent Effect,"30 µM, 30.03 µM",34.62%
CNC(=O)Cc1ccc(NC(=O)NC2(c3cccc(F)c3)CC2)cc1,Percent Effect,"30.3 µM, […]",15.99%
CCc1cccc(N2CCC(NC(=O)C3CCOCC3)CC2)c1,Percent Effect,30 µM,8.469%
Clc1cccc(-c2cccc(N3CCC(NC4CCOCC4)CC3)c2)c1,Percent Effect,"30.3 µM, […]",97.72%
Cc1nc(-c2cccc(N3CCC(NC4CCOCC4)CC3)c2)cs1,Percent Effect,"30.3 µM, […]",22.64%
Cc1nnc(-c2cccc(N3CCC(NC4CCSC4)CC3)c2)s1 (centres undefined),Percent Effect,"30.3 µM, […]",17.73%
Cc1ccc(-c2cccc(N3CCC(NC4CCOCC4)CC3)c2)cc1,Percent Effect,"30.3 µM, […]",88.48%
